In experiment [1] the target is Thyrotropin receptor (Homo sapiens) (UniProt P16473). In words: qHTS assay to identify small molecule antagonists of the thyroid stimulating hormone receptor (TSHR) signaling pathway (AID 1259385; calls by dose curve; further: nearly all actives have a fitted effect of over 20% in size). The gist of the method: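 TSHR-HEK293 cells were plated and held 18 h at 37C/5% CO2, then given compound plus Ro20-1724 and stimulated with TSH at 1.5 ng/mL final. After 30 min at room temperature, cAMP was detected with cAMP-d2/anti-cAMP-cryptate (1 h) by fluorescence.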
Background: qHTS replaces the single test concentration by a dilution series.

A short description of experiment [2]: qHTS assay to identify small molecule agonists of the estrogen receptor alpha (ER-alpha) signaling pathway in the presence of an antagonist - cell viability counter screen (AID 1259386).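 Further: series mostly up to about 92 µM; cells exposed to compounds for 22 h at 37 °C before the viability read; nearly all actives have a fitted effect of over 30% in size.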 The gist of the method:
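ICI-182,780 at 10.0nM final accompanies the compound titration (15 concentrations, 22hr, 37C) on VM7Luc4E2 cells. The CellTiter-Fluor fluorescence readout runs in the same wells as the luciferase assay.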

In experiment [3] the target is Progesterone receptor (Homo sapiens) (UniProt P06401). The experiment in a line: qHTS assay to identify small molecule agonists of the progesterone receptor (PR) signaling pathway (AID 1346784; calls by dose curve; further: nearly all actives have a fitted effect of over 30% in size). The procedure, abridged:
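The screen uses PR-UAS-bla HEK 293T cells in charcoal-stripped serum (2%). Compounds are applied for 16 hr at 37C after a 6 hr pre-incubation, and reporter activity is detected with a FRET beta-lactamase substrate after 2 hr at room temperature.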

The target is the same in experiment [4]. The experiment in a line: qHTS assay to identify small molecule antagonists of the progesterone receptor (PR) signaling pathway (AID 1346795; active means well fitted inhibition curve with a large enough effect in the signal ratio in the repeat runs, not every such curve was filed as active; the % refers to the signal ratio; further: potency means the concentration at half of the fitted maximal effect). The procedure, abridged: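 After 6 hr plating at 37C in 2% stripped-serum medium, PR-UAS-bla HEK293T cells got compounds, then 1 nM R5020. Sixteen hours later, LiveBLAzer substrate was applied for 2 hr at room temperature and fluorescence was recorded.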

Experiment [5] is described as follows: qHTS assay to identify small molecule antagonists of the progesterone receptor (PR) signaling pathway - cell viability counter screen (AID 1346798). Further: series mostly up to about 92 µM; nearly all actives have a fitted effect of over 50% in size. The procedure, abridged: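 Viability was determined by ATP-based luminescence (CellTiter-Glo) in PR-UAS-bla HEK293T cells cultured in 2% charcoal-stripped serum and incubated 16 hr with compounds under R5020 stimulation.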

Experiment [6] can be described thus: qHTS assay to identify small molecule agonists of the progesterone receptor (PR) signaling pathway - cell viability counter screen (AID 1346799; calls by dose curve; further: nearly all actives have a fitted effect of over 45% in size). The gist of the method:
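Viability was scored by ATP luminescence (CellTiter-Glo, 30 min, room temperature) in the same wells used for the reporter readout, after 16 hr compound exposure of PR-UAS-bla HEK293T cells.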

The nature of experiment [7]: qHTS assay to identify small molecule antagonists of the TGF-beta/Smad signaling pathway - cell viability counter screen (AID 1346824). Further: nearly all actives have a fitted effect of over 50% in size. The procedure, abridged:
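SBE-bla HEK 293T cells were plated overnight at 37 C, then given compounds in DMSO plus TGF-beta1 (added as 0.25 ng/mL solution) for 5 hr. After the bla read, CellTiter-Glo was added to the same wells and luminescence read after 30 min at room temperature.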

Experiment [8] can be described thus: qHTS assay to identify small molecule agonists of the TGF-beta/Smad signaling pathway - cell viability counter screen (AID 1346829). Further: top concentration of the series differs between compounds; nearly all actives have a fitted effect of over 45% in size. The procedure, abridged:
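HEK 293T SBE-bla line, 5 hr compound exposure at 37 C, multiplexed CellTiter-Glo viability read by luminescence.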

Experiment [9] in a line: qHTS assay to identify small molecule agonists of the TGF-beta/Smad signaling pathway (AID 1346859; active means well fitted activation curve with a large enough effect in the signal ratio in the repeat runs, not every such curve was filed as active; the % refers to the signal ratio; further: series mostly up to about 77 µM). The gist of the method:
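Dual-wavelength fluorescence (460/530 nm emission) quantified beta-lactamase expression under the Smad binding element in HEK 293T cells following 5 hr compound treatment at 37 C.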

The nature of experiment [10]: Human pregnane X receptor (PXR) small molecule agonists, qHTS cell viability counter screen (AID 1346977). Further: nearly all actives have a fitted effect of over 50% in size. The gist of the method:
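HepG2 cells stably carrying the PXR-Luc reporter are cultured with 5% charcoal-stripped FBS and treated with compounds for 24hr. CellTiter-Fluor is added at 23hr and fluorescence is read after 1hr.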

The nature of experiment [11]: Caspase-3/7 induction in HepG2 cells by small molecules, qHTS assay (AID 1346978). Further: nearly all actives have a fitted effect of over 15% in size. The gist of the method:
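Wild-type HepG2 cells (2,000/well) were settled 5 h at 37 C, 5% CO2, then exposed to compounds in DMSO for 17 h. Caspase-3/7 activity was read by luminescence 30 min after adding Caspase-Glo 3/7 reagent at room temperature.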

A short description of experiment [12]: Caspase-3/7 induction in CHO-K1 cells by small molecules, qHTS cell viability counter screen (AID 1346979). Further: nearly all actives have a fitted effect of over 35% in size. Further: potency means the concentration at half of the fitted maximal effect. The procedure, abridged: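 Seeding: 1,500 CHO-K1 cells/well. Rest: 5hr, 37C. Treatment: compounds in DMSO, 16hr. Read: CellTiter-Fluor, 1hr, fluorescence.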
The nature of experiment [13]: Caspase-3/7 induction in CHO-K1 cells by small molecules, qHTS assay (AID 1346980). Further: nearly all actives have a fitted effect of over 15% in size. The procedure, abridged:
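Wild-type cells were seeded at 1,500 per well and settled 5 hr at 37 C, 5% CO2, then exposed to DMSO-dissolved compounds for 17 hr. Caspase-Glo 3/7 reagent was added, and luminescence was read after 30min at room temperature.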

A short description of experiment [14]: Caspase-3/7 induction in HepG2 cells by small molecules, qHTS cell viability counter screen (AID 1346981). Further: nearly all actives have a fitted effect of over 30% in size. Further: potency means the concentration at half of the fitted maximal effect. The procedure, abridged: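 Multiplexed with the caspase-3/7 assay: HepG2 cells, 16 hr compound treatment, CellTiter-Fluor viability detection by fluorescence.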
In experiment [15] the target is Nuclear receptor subfamily 1 group I member 2 (Homo sapiens) (UniProt O75469). In words: Human pregnane X receptor (PXR) small molecule agonists, qHTS assay (AID 1346982). Further: nearly all actives have a fitted effect of over 35% in size. Further: potency means the concentration at half of the fitted maximal effect. The gist of the method: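 We seeded PXR-Luc HepG2 cells in assay medium containing 5% charcoal-stripped FBS, added compounds 5 hr later, incubated 24 hr, and read luminescence with ONE-Glo reagent.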

Experiment [16] deals with Thyrotropin-releasing hormone receptor (Homo sapiens) (UniProt P34981). The experiment in a line: qHTS assay to identify small molecule antagonists of the thyrotropin-releasing hormone receptor (TRHR) signaling pathway (AID 1346877; active means well fitted inhibition curve with a large enough effect in the repeat runs, not every such curve was filed as active; further: series mostly up to about 51 µM). The gist of the method: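 Screening used HEK293 cells engineered with TRHR, with a brief 5 min room-temperature compound exposure preceding addition of TRH to 1 nM. The read-out was kinetic calcium-dye fluorescence, concentration-response from 15 doses in triplicate.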

Experiment [17] shares this target. In words: qHTS assay to identify small molecule agonists of the thyrotropin-releasing hormone receptor (TRHR) signaling pathway (AID 1346891; calls by dose curve;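 further: HEK293 cells expressing TRHR with calcium dye readout; series mostly up to about 58 µM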). The gist of the method:
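Kinetic fluorescence (3 min, 1 s intervals) reported intracellular calcium after compound transfer onto TRHR-Hek293 cells pre-loaded with dye for 2 h at 37 °C.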

Each structure is given as a SMILES string. Values joined by “and” are separate entries in the source; they are usually repeats but may differ in a detail not shown here. Identical values can stand only once. Records with an inconclusive call do not appear. Some structures have more than one record in an assay (separate samples or runs), and their calls can disagree. Active and inactive are the calls of the source. Unless noted, the call rests on the fitted dose curve; in most records, active means well fitted curve in the direction sought with a large enough effect in the repeat runs; inconclusive means weak or mixed curves; inactive means no such curve, though single readings can be large; an effect the other way counts as inactive or inconclusive.

Progesterone receptor (Homo sapiens), sequence (P06401 whole entry, looked up): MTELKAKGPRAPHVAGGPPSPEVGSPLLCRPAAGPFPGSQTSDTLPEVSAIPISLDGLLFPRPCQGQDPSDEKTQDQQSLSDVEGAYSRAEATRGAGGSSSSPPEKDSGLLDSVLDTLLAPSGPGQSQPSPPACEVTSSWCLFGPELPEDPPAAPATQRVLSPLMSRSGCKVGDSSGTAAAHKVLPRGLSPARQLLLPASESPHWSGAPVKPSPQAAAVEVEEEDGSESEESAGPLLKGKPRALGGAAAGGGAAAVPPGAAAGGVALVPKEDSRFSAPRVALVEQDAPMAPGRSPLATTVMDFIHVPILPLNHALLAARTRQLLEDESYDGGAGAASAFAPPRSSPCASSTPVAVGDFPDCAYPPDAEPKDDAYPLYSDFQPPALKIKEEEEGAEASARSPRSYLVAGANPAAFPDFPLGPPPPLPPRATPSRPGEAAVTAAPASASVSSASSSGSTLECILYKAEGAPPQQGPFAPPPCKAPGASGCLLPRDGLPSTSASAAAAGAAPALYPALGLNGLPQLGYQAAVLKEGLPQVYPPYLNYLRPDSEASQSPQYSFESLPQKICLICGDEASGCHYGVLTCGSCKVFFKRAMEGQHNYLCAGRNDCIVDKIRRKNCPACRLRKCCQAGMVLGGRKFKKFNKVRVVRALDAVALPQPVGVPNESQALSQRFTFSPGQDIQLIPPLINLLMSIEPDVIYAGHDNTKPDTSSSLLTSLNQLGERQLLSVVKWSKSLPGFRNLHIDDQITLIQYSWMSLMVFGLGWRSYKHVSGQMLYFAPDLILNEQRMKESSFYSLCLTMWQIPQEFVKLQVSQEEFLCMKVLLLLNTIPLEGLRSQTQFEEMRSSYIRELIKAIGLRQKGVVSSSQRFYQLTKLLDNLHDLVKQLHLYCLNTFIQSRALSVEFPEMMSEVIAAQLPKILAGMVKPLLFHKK
Nuclear receptor subfamily 1 group I member 2 (Homo sapiens), sequence (O75469 whole entry, looked up): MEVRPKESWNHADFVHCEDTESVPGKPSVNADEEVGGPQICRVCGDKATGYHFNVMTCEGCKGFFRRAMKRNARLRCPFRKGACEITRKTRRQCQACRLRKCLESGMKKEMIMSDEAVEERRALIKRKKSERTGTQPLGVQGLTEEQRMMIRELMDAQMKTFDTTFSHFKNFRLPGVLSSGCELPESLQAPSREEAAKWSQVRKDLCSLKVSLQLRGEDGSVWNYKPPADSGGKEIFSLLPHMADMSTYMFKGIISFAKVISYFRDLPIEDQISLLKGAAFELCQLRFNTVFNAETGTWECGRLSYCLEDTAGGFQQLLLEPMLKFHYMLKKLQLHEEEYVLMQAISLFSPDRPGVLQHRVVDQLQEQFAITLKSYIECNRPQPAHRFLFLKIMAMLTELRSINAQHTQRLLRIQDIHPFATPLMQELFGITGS
Thyrotropin-releasing hormone receptor (Homo sapiens), sequence (P34981 whole entry, looked up): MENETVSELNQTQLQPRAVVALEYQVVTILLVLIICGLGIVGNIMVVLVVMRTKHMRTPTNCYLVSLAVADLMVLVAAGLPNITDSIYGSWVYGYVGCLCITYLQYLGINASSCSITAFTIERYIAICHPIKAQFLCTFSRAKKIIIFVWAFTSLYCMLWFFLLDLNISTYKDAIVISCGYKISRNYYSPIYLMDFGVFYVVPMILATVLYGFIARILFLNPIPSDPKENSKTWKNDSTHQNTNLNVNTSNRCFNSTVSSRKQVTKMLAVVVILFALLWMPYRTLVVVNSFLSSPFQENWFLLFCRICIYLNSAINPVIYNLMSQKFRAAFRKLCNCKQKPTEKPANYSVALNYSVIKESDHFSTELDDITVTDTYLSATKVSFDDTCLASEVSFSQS
Thyrotropin receptor (Homo sapiens), sequence (P16473 whole entry, looked up): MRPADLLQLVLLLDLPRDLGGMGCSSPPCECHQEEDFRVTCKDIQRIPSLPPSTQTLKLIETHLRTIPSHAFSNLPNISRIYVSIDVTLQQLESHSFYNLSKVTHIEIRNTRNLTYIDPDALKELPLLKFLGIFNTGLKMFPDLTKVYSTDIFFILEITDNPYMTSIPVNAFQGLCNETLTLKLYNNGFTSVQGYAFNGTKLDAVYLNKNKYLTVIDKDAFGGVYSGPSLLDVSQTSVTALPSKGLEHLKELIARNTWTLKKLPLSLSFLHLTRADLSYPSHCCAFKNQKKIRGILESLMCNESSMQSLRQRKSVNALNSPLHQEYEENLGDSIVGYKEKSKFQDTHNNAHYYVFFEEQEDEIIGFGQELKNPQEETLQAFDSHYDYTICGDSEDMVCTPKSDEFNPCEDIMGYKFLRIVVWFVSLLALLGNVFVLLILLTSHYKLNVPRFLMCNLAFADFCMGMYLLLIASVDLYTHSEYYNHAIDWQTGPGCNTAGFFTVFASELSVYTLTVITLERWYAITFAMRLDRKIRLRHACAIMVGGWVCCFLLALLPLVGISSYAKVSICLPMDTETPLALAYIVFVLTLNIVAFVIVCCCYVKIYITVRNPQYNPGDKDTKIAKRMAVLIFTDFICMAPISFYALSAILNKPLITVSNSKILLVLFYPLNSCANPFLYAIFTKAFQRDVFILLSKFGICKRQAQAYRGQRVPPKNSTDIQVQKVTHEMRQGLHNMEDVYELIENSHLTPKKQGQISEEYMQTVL

With `NC(=O)Nc1ccccc1`, the Potency entry in [1], in [2], in experiment [3], in experiment [4], in [5] and in experiment [6] was “inactive” throughout. The Potency entry in experiment [7], in experiment [10], in experiment [11], in experiment [12], in experiment [14] and in [15] was “inactive” each time. The outcome in [8], in experiment [9] and in experiment [13] was inactive.
Turning to `ClC(Cl)(Br)Br`, the Potency result in experiment [1], in experiment [2], in experiment [3], in experiment [4], in experiment [5] and in [6] was “inactive” throughout. For the same molecule, the Potency entry in experiment [7], in experiment [10], in experiment [11], in experiment [12], in experiment [14] and in experiment [15] was “inactive” throughout. For the same molecule, the molecule was called inactive in experiment [8], in [9] and in experiment [13].
Regarding `NS(=O)(=O)c1ccc(C(=O)O)cc1`, the Potency result in experiment [1], in [2], in [3], in experiment [4], in experiment [5] and in experiment [6] was “inactive” throughout. Also, the Potency entry in experiment [10], in experiment [11], in experiment [12], in experiment [14] and in experiment [15] was “inactive” in each case. Further, the outcome in experiment [8], in experiment [9] and in [13] was inactive.
In the case of `COC(=O)C1=C(C)NC(C)=C(C(=O)OC)C1c1ccccc1[N+](=O)[O-]`, the Potency entry in experiment [1], in experiment [2], in experiment [3], in experiment [5], in [6] and in experiment [7] was “inactive” in each case. Moreover, the Potency result in experiment [11] was “inactive”. For the same molecule, the Potency in experiment [4] was 23.7 µM (active); in experiment [12], 48.6 µM (active) and 26.6 µM (active); in experiment [14], 30.7 µM (active) and inactive. For the same molecule, the call in [8], in experiment [9], in experiment [16], in [17] and in experiment [13] was inactive.
As for `Nc1ccccc1S(=O)(=O)O`, the Potency entry in experiment [1], in [2], in experiment [3], in experiment [4], in experiment [5] and in experiment [6] was “inactive” in each case. The Potency result in experiment [7], in experiment [10], in [12], in [14] and in experiment [15] was “inactive” each time. Further, the outcome in experiment [8], in [9] and in experiment [13] was inactive.
Regarding `NC(=O)COCCN1CCN(C(c2ccccc2)c2ccc(Cl)cc2)CC1` (configuration not stated), the Potency result in [1], in experiment [2], in experiment [3], in [4], in experiment [5] and in experiment [6] was “inactive” in each case. For the same molecule, the Potency result in [7], in experiment [11], in experiment [12], in [14] and in experiment [15] was “inactive” throughout. For the same molecule, the call in experiment [8], in experiment [9], in [16], in [17] and in experiment [13] was inactive.
In the case of `Brc1c(NC2=NCCN2)ccc2nccnc12`, the Potency result in experiment [1], in experiment [2], in experiment [3], in [4], in experiment [5] and in experiment [6] was “inactive” throughout. In addition, the Potency result in experiment [7], in experiment [12] and in experiment [14] was “inactive” each time. Also, the outcome in [8], in experiment [9] and in experiment [13] was inactive.
Regarding `CC(C)(C)c1nnc(NS(=O)(=O)c2ccccc2)s1`, the Potency entry in experiment [1], in experiment [2], in experiment [3], in experiment [4], in [5] and in experiment [6] was “inactive” throughout. The Potency result in experiment [7], in experiment [11], in [12] and in experiment [14] was “inactive” throughout. The molecule was classed as inactive in experiment [8], in [9], in experiment [16], in experiment [17] and in experiment [13]. Also, the Potency in experiment [15] is 11.9 µM (active).
Consider `CN(C)CCCNCCCN(C)C`, for which the Potency result in experiment [1], in experiment [2], in [3], in experiment [4], in experiment [5] and in experiment [6] was “inactive” in each case. Further, the Potency entry in experiment [11], in experiment [12], in experiment [14] and in [15] was “inactive” throughout. The molecule was classed as inactive in [8], in experiment [9], in experiment [16], in [17] and in [13].
